Screening results deposited in PubChem BioAssay by ICCB-Longwood Screening Facility, Harvard Medical School.
The sample as a whole holds a higher share of hits than the screen did.
Sa helicase inh: blocks Staphylococcus aureus DNA helicase; purified S. aureus helicase, fluorescence unwinding assay; inhibition, % (concentration not given with the values); hit rate 0.05% among 120,000; AID 485395; in the data active = inhibition above about 25%, passing the limit was not always enough;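 note: 0% = mean of negative control wells and 100% = mean of positive control wells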
Sa growth inh: inhibitors of Staphylococcus aureus growth at 42 °C. S. aureus RN4220 growth, OD600, 20 h; stronger effect = lower value. relative growth, % (no concentration beside the values). hit rate 0.53% among 170,000. AID 720641;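 active = relative growth at most 50% at the other temperature and 20+ points below 30 °C, or under 10% at both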
* = called active by the depositor; x = no result given; ! = not active in a repeat.

SMILES | Sa helicase inh | Sa growth inh
CCN1CCCC1CNCC(=O)Nc1ccc(C)c(Br)c1 (centres undefined) | 0 | 98
CCCCN1COc2ccc3c4c(oc3c2C1)C(=O)c1ccccc1C4=O | 51* | 13
O=C1Cc2cc(C(=O)Cn3nc(C(=O)O)c4ccccc4c3=O)ccc2N1 | -12 | 70
CCc1nnc(NC(=O)c2ccc(S(=O)(=O)N(C)C)cc2)o1 | 0 | 79
CCCCN(Cc1cc2cccc(C)c2[nH]c1=O)S(=O)(=O)c1ccccc1 | 5 | 97
CN(c1ccccc1)S(=O)(=O)c1ccc(C(=O)O)cc1 | 25 | 91
O=C(/C=C(\O)c1ccccc1)C(F)(F)C(F)F | 3 | -0.8*
CCS(=O)(=O)c1ncc(Cl)c(C(=O)Nc2ccc(S(=O)(=O)N(C)c3ccccc3)cc2)n1 | x | 89
Cc1ccc(S(=O)(=O)c2nc(-c3ccccc3)oc2S(=O)(=O)c2ccc(C)cc2)cc1 | 19 | 92
CCN1CCN(Cc2cc(Cl)c3cccnc3c2O)CC1 | 27 | 74
Cc1csc(NC(=O)CN2C(=O)COc3cc(S(=O)(=O)N4CCC(C)CC4)ccc32)n1 | -14 | 105
CC[C@H]1OC(=O)[C@H](C)[C@@H](O[C@H]2C[C@@](C)(OC)[C@@H](O)[C@H](C)O2)[C@H](C)[C@@H](O[C@@H]2O[C@H](C)C[C@H](N(C)C)[C@H]2O)[C@](C)(O)C[C@@H](C)/C(=N/OCOCCOC)[C@H](C)[C@@H](O)[C@]1(C)O | x | -0.5*
CCc1ccc(S(=O)(=O)/N=C2/C=C(Nc3ccccc3)C(=O)c3ccccc32)cc1 | 9 | 83
CC(=O)Nc1ccc(S(=O)(=O)N2CCCCC2)cc1Cl | x | 103
CC(C)Sc1ncc(Cl)c(C(=O)Nc2nnc(C(C)C)s2)n1 | x | 97
c1ccc(CN2CCN(CCCNc3ccc4nncn4n3)CC2)cc1 | 8 | 117
COc1ccc(-c2n[nH]c(C(F)(F)F)c2-c2cc3ccccc3o2)c(O)c1 | 28 | 3.9*
CCSc1ccc(SC#N)s1 | 14 | -0.4*
Cc1noc(C)c1C(=O)Nc1nnc(SCc2ccc(Cl)cc2)s1 | 4 | 4.9*
Cc1ccc(-c2cnnc(-c3ccc(Cl)cc3)n2)cc1 | -17 | 113
O=C(NCC1COc2ccccc2O1)c1ccc2c(=O)n3c(nc2c1)CCCCC3 (centres undefined) | -3 | 77
c1ccc(Nc2nc3ccccc3[nH]2)nc1 | 6 | 0.9*
Cc1ccc2c(Cl)cc(Cl)c(OCC(=O)NCc3ccco3)c2n1 | -2 | -1.6*
Cc1ccc(OC(=O)c2cccnc2)cc1 | -5 | 98
CCOC(=O)NC(=S)Nc1cc(C)cc(C)n1 | -12 | 100
SMILES | Sa helicase inh | Sa growth inh
CC1CCC(NC(=O)c2ccc(CS(=O)(=O)Cc3cccc(Cl)c3)o2)CC1 (centres undefined) | x | 111
Cc1c(C(=O)NCc2ccc3c(c2)OCO3)cnn1-c1ccc(F)cc1 | x | 119
CC(=O)Oc1cc2c(cc1Cl)C(C)(C)CC(C)(c1cc(Cl)c(OC(C)=O)cc1OC(C)=O)O2 (centres undefined) | 2 | 83
CCOc1ccc(N2C(=O)CC(N(CCc3ccccc3)C(C)=O)C2=O)cc1 (centres undefined) | 18 | 75
Cc1ccc2scc(N3CCOCC3)c(=O)c2c1 | 2 | 105
CCN(CC)C(=O)c1cc(-c2ccccc2)n[nH]1 | 10 | 108
COc1ccccc1OCCSc1nc(-c2ccccc2)c(-c2ccccc2)[nH]1 | 7 | 119
Cn1nnnc1SCCCNCc1ccsc1 | 18 | 108
O=C(c1ccccc1)N(c1ccc2oc3c(c2c1)CCCC3)S(=O)(=O)c1ccccc1 | 7 | 90
Cn1c2ccccc2n2c(C(=S)Nc3ccccc3)c(-c3ccccc3)nc12 | -7 | 107
O=C(CCc1nc2ccccc2c(=O)[nH]1)Nc1ccc2c(c1)CCC2 | -2 | 106
c1ccc2c(OCCCCCn3ccnc3)cccc2c1 | 3 | -0.5*
CCOC(=O)c1cn2cc(Cl)ccc2n1 | -14 | 104
C[N+]1(CC(=O)OCCCC2CCCCC2)CCCCC1 | 5 | 98
COc1cc(C(c2nnnn2Cc2ccco2)N2CCN(C3CCCC3)CC2)cc(OC)c1OC (centres undefined) | 1 | 107
CCN1CCN(C(=O)NC(C(=O)NC2C(=O)N3C(C(=O)O)=C(CSc4nnnn4C)CSC23)c2ccc(O)cc2)C(=O)C1=O (centres undefined) | x | -1.3*
C[N+]1(CC(=O)OC2CCCCCCCCCCC2)CCCC1 | 13 | 20*
CC[N+](C)(CC)Cc1ccccc1 | 0 | 70
O=S(=O)(c1cc(Cl)ccc1Cl)N1CCCCC1 | x | 109
CCc1ccc2[nH]c(=O)c(CN(Cc3ccco3)Cc3nnnn3Cc3ccccc3)cc2c1 | 3 | 102
C[n+]1ccc(/C=C/c2ccc3c(c2)OCO3)c2ccccc21 | -33 | 0.0*
CCOC(=O)c1ccccc1NC(=O)c1sc2nc(C)nc(N(CC)CC)c2c1C | 8 | 103
Cc1ccc(-c2nc3cccc(C)n3c2Nc2ccc3c(c2)OCO3)o1 | x | 2.2*
COC(=O)c1cccc(N2COc3ccc4c5c(c(=O)oc4c3C2)CCC5)c1 | 4 | 85
Nc1cc(C(F)(F)F)c[nH]c1=O | 14 | 97
SMILES | Sa helicase inh | Sa growth inh
CCn1cc(C(=O)NN)c(=O)c2cc(F)c(N3CCCC3)cc21 | -3 | 74
N=C1S/C(=C\c2ccc(F)cc2)C(=O)N1c1nccs1 | 18 | 5.1*
Cc1cc2c(n1-c1ccc(C(=O)NCCN(C)C)cc1)CCCC2 | 12 | 100
Clc1cccc(NCc2cccc3c2CN(CC2CCCO2)C3)c1 (centres undefined) | 0 | 100
O=C(/C=C/C=C/c1ccccc1)c1ccncc1 | 0 | 1.0*
CCN(CC)c1ccc2c(c1)CCCN2 | 8 | 4.2*
COC(=O)c1c(C)[nH]c(C(=O)CN(C)Cc2cccc(OC)c2)c1C | 9 | 98
OCc1c(F)c(F)c(F)c(F)c1F | x | 95
O=C(COC(=O)Cc1coc2ccc3ccccc3c12)Nc1nnc(-c2ccccc2)o1 | -9 | 0.1*
CNC(=O)Nc1cc(C(F)(F)F)cc(C(F)(F)F)c1 | x | 78
Fc1ccc(Nc2nc3nonc3nc2Nc2cccc(C(F)(F)F)c2)cc1 | x | -1.0*
O=C1C=C(Nc2ccccc2Br)CCC1 | 4 | 101
CCC(Sc1nnc2c3ccccc3n(CC)c2n1)C(=O)Nc1ccc(S(N)(=O)=O)cc1 (centres undefined) | -30 | 102
CCSc1nnc(CSc2ncccn2)n1CCc1ccccc1 | 21 | x
N=C1c2ccccc2CN1CCN1C(=O)S/C(=C\c2ccc(F)cc2)C1=O | -2 | 71
c1ccc(CNc2nnnn2-c2ccccc2)cc1 | 3 | 106
CCN1/C(=C\C=C2C(=O)OC(C)(C)OC2=O)Sc2ccccc21 | -82 | 76
O=C(CSc1nnc(-c2ccccc2)o1)N1CCc2ccccc21 | 20 | x
CCN(Cc1ccccc1)S(=O)(=O)c1ccc(C(=O)Nc2nnc(COC)o2)cc1 | -1 | 5.7*
CN(C)CC1COc2ccccc2C1=O (centres undefined) | x | -0.4*
O=C(NC(=S)NCc1ccco1)c1ccc(Cl)cc1 | 25 | 91
CCN1CCOC(=O)C1CC(=O)Nc1ccccc1C(F)(F)F (centres undefined) | x | 30*
COc1ccc(C2=NN(CCC(=O)NCc3ccccc3)C(=O)CC2)cc1 | 6 | 103
O=C(NCCN1CCOCC1)c1n[nH]c(=O)c2ccccc12 | -1 | 91
NC(=O)Cn1cc(F)c(=O)[nH]c1=O | 15 | 90
CC1=NN(c2nc3ccccc3s2)C(=O)C1CCC(C)C (centres undefined) | -3 | 1.9*
c1ccc2cc3c(Nc4ccc(N5CCOCC5)cc4)ccnc3cc2c1 | 18 | 99
